We go through 40 compounds from PubChem BioAssay (Tox21).

Molecules are shown by their SMILES. “And” between values parts separate entries of the source, which are not always exact repeats. Equal values may be shown once. Records with an inconclusive call do not appear. Entries that show only a call come without a potency. The source made the active and inactive calls. The call rests on the fitted dose curve; in most records, active means well fitted cell-killing curve with a large enough effect in the repeat runs; inconclusive means weak or mixed curves, or effect the other way; inactive means flat fitted curve, though single readings scatter.
Potency means the concentration at half of the fitted maximal effect.

The nature of the assay: cAMP Responsive Elements (CRE) small molecule agonists, cell-based qHTS assay: qHTS cell viability counter screen (AID 2060914).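 Further: viability read after 3 h of compound exposure; nearly all actives have a fitted effect of over 50% in size.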 To be noted: CRE-bla HEK293T viability, CellTiter-Glo luminescence, 5 h; series mostly up to 92.4 µM. An outline of the steps:
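CRE-bla HEK 293T cells, plated 18 h at 37 °C, were exposed to compounds for 3 h at 37 °C/5% CO2. Viability was then measured in the same wells by CellTiter-Glo luminescence after 30 min at room temperature.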
For `COc1cc(C)c(Cc2cnc(N)nc2N)cc1OC`, the Potency result was “inactive”. As for `CC(C)(C)c1ccc(-c2ccc(C(C)(C)C)cc2)cc1`, the Potency result was “inactive”. The same measure for `CCCCCCCCCCCCOCCOCCOCCOCCOCCOCCOCCOCCOCCO`: 29.8 µM (active); for `CC(C)(C)CC(C)(C)c1ccc(O)c(Cc2ccc(Cl)cc2Cl)c1`: 13.3 µM (active). Turning to `O=C(NCCO[N+](=O)[O-])c1cccnc1`, the Potency result is “inactive”.

`CS(C)=O`: the Potency entry was “inactive”. The same measure for `CCCCCCCCCCCCCC(=O)OC`: “inactive”; for `CCC(C)O` (stereo not given): “inactive”; for `O=C(O)/C=C/c1ccc(/C=C/C(=O)O)cc1`: “inactive”. The value for `CCCC(O)C(CC)CO` (stereo not given) was “inactive”; that for `Cc1ccc(=O)n(-c2ccccc2)c1` was “inactive”. As to `Cn1sccc1=O`, the Potency entry was “inactive”. The value for `CCc1cnc(C(=O)O)c(C(=O)O)c1` was “inactive”. The same measure for `Clc1ccc(Sc2cc(Cl)c(Cl)cc2Cl)cc1`: “inactive”. The value for `CC(C)C(=O)OCC(C)(C)C(O)C(C)C` (stereo not given) was “inactive”; that for `CC(=O)C(=O)O` was “inactive”; that for `Clc1cccc(Cl)c1NC1=NCCN1` was “inactive”.

With `COc1cc(-c2nc(NC(=O)c3cc4cc(C)cc(C)c4n3CC(=O)O)sc2CCC2CCCCC2)c(OC)cc1Cl`, the Potency is 25 µM (active). Turning to `CCCCCCCCCCCC(=O)N(CC)CC`, the Potency result is “inactive”. The same measure for `CCN(CC)CCOc1ccc(/C(=C(\Cl)c2ccccc2)c2ccccc2)cc1`: “inactive”.

Regarding `COCC(=O)Nc1c(I)c(C(=O)NCC(O)CO)c(I)c(C(=O)N(C)CC(O)CO)c1I` (stereo not given), the Potency entry was “inactive”. Turning to `O=C1CCCCC1C1CCCCC1` (stereo not given), the Potency result is “inactive”. The value for `CS(=O)(=O)c1ccc([C@@H](O)[C@@H](CF)NC(=O)C(Cl)Cl)cc1` was “inactive”; that for `CC(=O)c1ccc(O)cc1` was “inactive”. In the case of `NC(=O)NC1NC(=O)NC1=O` (stereo not given), the Potency entry was “inactive”. The same measure for `CCCCCCCCS(=O)(=O)Cl`: “inactive”; for `CC(CC(C)(C)C)CC(C)(C)CC(C)(C)C` (stereo not given): “inactive”; for `OC[C@H]1O[C@H](O[C@H]2O[C@H](CO)[C@@H](O)[C@H](O)[C@H]2O)[C@H](O)[C@@H](O)[C@@H]1O`: “inactive”.

As to `C/C=C/C(=O)Oc1c(CCCCCC(C)C)cc([N+](=O)[O-])cc1[N+](=O)[O-]`, the Potency result is “inactive”. The same measure for `CCOc1ccc2nc(S(N)(=O)=O)sc2c1`: “inactive”.

Consider `N#CSCC(=O)O`, for which the Potency result is “inactive”. Turning to `C=CCOc1c(Br)cc(C(C)(C)c2cc(Br)c(OCC=C)c(Br)c2)cc1Br`, the Potency entry is “inactive”.

With `COC(/C=C(\C)CCC=C(C)C)OC`, the Potency result is “inactive”. The same measure for `CCCCCCCCCCCC[N+](C)(C)Cc1ccccc1`: 53.4 µM (active) and 37.4 µM (active) and 29.8 µM (active); for `O=C(Nc1ccc(Oc2ccc(Cl)cc2)c(Cl)c1)c1cc(I)cc(I)c1O`: “inactive”.

For the compound `CCc1cccc(C)c1N(C(=O)C(=O)O)C(C)COC` (stereo not given), the Potency result is “inactive”. The same measure for `NC(CCC(=O)O)C(=O)O` (stereo not given): “inactive”; for `CCN(Cc1cccc(S(=O)(=O)O)c1)c1ccc(C(=C2C=CC(=[N+](CC)Cc3cccc(S(=O)(=O)O)c3)C=C2)c2ccccc2S(=O)(=O)[O-])cc1`: 38.7 µM (active). The same measure for `O=C(Oc1ccccc1)c1cccc(C(=O)Oc2ccccc2)c1`: “inactive”; for `O=C(O)c1nc(Cl)c(Cl)c(Cl)c1Cl`: “inactive”.
